These results are taken from PubChem BioAssay (Tox21).

Values joined by “and” are separate entries in the source; they are usually repeats but may differ in a detail not shown here. Identical values can stand only once. Inconclusive results are not listed. Active and inactive are the calls of the source. Unless noted, calls come from the whole dose curve; as a rule, active = well fitted curve in the direction sought with a large enough effect in the repeat runs; inconclusive = weak or mixed curves; inactive = no such curve, though single readings can be large; an effect the other way counts as inactive or inconclusive.

Assay [1] is described as follows: qHTS assay for small molecule agonists of the p53 signaling pathway - cell viability (AID 651633; calls by dose curve; note: nearly all actives have a fitted effect of over 30% in size; note: potency is the fitted concentration of half-maximal effect). The essentials:
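p53RE-bla cells were treated with compound for 16 hours at 37 C. Cytotoxicity was then measured as CellTiter-Glo luminescence after 30 min at room temperature.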
(Quantitative high-throughput screening tests each substance at several concentrations.)

Assay [2] in a line: qHTS assay for small molecules that induce genotoxicity in human embryonic kidney cells expressing luciferase-tagged ATAD5 - cell viability (AID 651634; calls by dose curve; note: nearly all actives have a fitted effect of over 25% in size; note: potency is the fitted concentration of half-maximal effect). In outline:
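After 15.5 hr incubation with compound at 37C, 5% CO2, HEK293T ATAD5-luciferase cells received CellTiter-Fluor reagent; fluorescence intensity was quantified following 30 min at 37C.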

The nature of assay [3]: qHTS assay for small molecule disruptors of the mitochondrial membrane potential - cell viability (AID 720634; calls by dose curve; note: nearly all actives have a fitted effect of over 20% in size; note: potency is the fitted concentration of half-maximal effect). In outline:
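ATP-based luminescent viability readout (CellTiter-Glo, 30 min, room temperature) in HepG2 cells multiplexed with the m-MPI membrane potential dye; compound exposure lasted 1 hr at 37 C.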

Assay [4] in a line: qHTS assay to test for compound auto fluorescence at 535 nm (green) in HepG2 cells (AID 720675).
A short description of assay [5]: qHTS assay to test for compound auto fluorescence at 460 nm (blue) in HEK293 cells (AID 720678). The essentials:
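Cells were seeded and left to adhere for 4-5 hr at 37C. Compounds were then pin-transferred. After an overnight incubation at 37C under 5% CO2, intrinsic fluorescence at 405/460 nm was measured and referenced to triamterene.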

The nature of assay [6]: qHTS assay to test for compound auto fluorescence at 590 nm (red) in HEK293 cells (AID 720679). The essentials: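 Each well held 2,000 HEK293 cells in medium containing 10% dialyzed FBS. Following 4-5 hr attachment at 37C, 23 nL test compound or DMSO was added; plates sat overnight, and red fluorescence (540/590nm) was recorded.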
Assay [7] is described as follows: qHTS assay to test for compound auto fluorescence at 535 nm (green) in HEK293 cells (AID 720680).
The nature of assay [8]: qHTS assay to test for compound auto fluorescence at 460 nm (blue) in HEK293 cell free culture (AID 720681). The essentials:
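Compounds were added to cell-free DMEM with 10% FBS and fluorescence read directly. The blue channel used 405 nm excitation and 460 nm emission, with triamterene as the reference fluorophore.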

A short description of assay [9]: qHTS assay to test for compound auto fluorescence at 535 nm (green) in HEK293 cell free culture (AID 720682). The essentials: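 DMEM + 10% FBS, cell-free; cpd or DMSO pinned in; Ex485/Em535 read; output as fluorescein-equivalent signal.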
A short description of assay [10]: qHTS assay to test for compound auto fluorescence at 590 nm (red) in HepG2 cell free culture (AID 720684). In outline:
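Auto fluorescence equivalency versus Rose Bengal sodium, red channel Ex/Em 540/590 nm; compounds in cell-free MEM/10% FBS; DMSO vehicle control.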

Assay [11] in a line: qHTS assay to test for compound auto fluorescence at 460 nm (blue) in HepG2 cell free culture (AID 720685). In outline: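 Cell-free plates of MEM plus 10% FBS received 23 nL compound or DMSO vehicle; blue-channel (405/460 nm) intensity scored against triamterene as reference fluorophore.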
Assay [12] in a line: qHTS assay to test for compound auto fluorescence at 535 nm (green) in HepG2 cell free culture (AID 720686).
A short description of assay [13]: qHTS assay to test for compound auto fluorescence at 460 nm (blue) in HepG2 cells (AID 720687). In outline: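 HepG2 cells in MEM with 10% FBS, attached overnight at 37 C, were exposed to compound or DMSO for 1 hr at 37 C, 5% CO2. Blue fluorescence was read at 405/460 nm, with triamterene as reference fluorophore.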
The target of assay [14] is Glucocorticoid receptor (Homo sapiens) (UniProt P04150). The assay can be described thus: qHTS assay to identify small molecule agonists of the glucocorticoid receptor (GR) signaling pathway (AID 720691; active = well fitted activation curve with a large enough effect in the signal ratio in the repeat runs, not every such curve was filed as active; the % refers to the signal ratio). The essentials: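 Cells: GR-bla HeLa, endogenous GR with stably integrated GRE-beta-lactamase reporter. Treatment 18 h, 37 C, compounds delivered in DMSO. Detection via LiveBLAzer B/G FRET substrate, 2 h RT, fluorescence intensity.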

Assay [15] is described as follows: qHTS assay for small molecules that induce genotoxicity in human embryonic kidney cells expressing luciferase-tagged ATAD5 (AID 651632). Note: nearly all actives have a fitted effect of over 15% in size. In outline: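 Quantitative HTS in HEK293T expressing luciferase-tagged ATAD5, whose levels rise upon DNA damage. Exposure ran 16 hr at 37C and 5% CO2, with luminescence read 30 min after Amplite addition at room temperature.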

The nature of assay [16]: qHTS assay for small molecule disruptors of the mitochondrial membrane potential (AID 720635). Note: potency is the fitted concentration of half-maximal effect. The essentials:
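HepG2 cells exposed to compound 1 hr at 37C, then Mito-MPS dye 30 min. Ratio read of aggregate (540/590 nm) versus monomer (490/535 nm) fluorescence.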

The target in assay [17] is Glucocorticoid receptor (Homo sapiens) (UniProt P04150). The assay can be described thus: qHTS assay to identify small molecule antagonists of the glucocorticoid receptor (GR) signaling pathway (AID 720692; active = well fitted inhibition curve with a large enough effect in the signal ratio in the repeat runs, not every such curve was filed as active; the % refers to the signal ratio; note: potency is the fitted concentration of half-maximal effect). The essentials:
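Quantitative HTS in antagonist format: HeLa cells expressing endogenous GR and a stably integrated GRE-bla reporter, stimulated with 5 nM dexamethasone (final) alongside test compounds for 18 h.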

Assay [18] is described as follows: qHTS assay to test for compound auto fluorescence at 590 nm (red) in HepG2 cells (AID 720674). In outline: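 HepG2 cells, 2,000 per well in MEM with 10% FBS, attached overnight at 37 C, then got 23 nL compound or DMSO. After 1 hr at 37 C, 5% CO2, red fluorescence was read at 540/590 nm against Rose Bengal sodium as reference.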
Assay [19] in a line: qHTS assay to test for compound auto fluorescence at 590 nm (red) in HEK293 cell free culture (AID 720683). The essentials: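 Cell-free wells of DMEM with 10% FBS received compound, and intrinsic fluorescence was read at excitation/emission 540/590 nm. Values expressed as equivalence to Rose Bengal sodium.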

Chain of Glucocorticoid receptor (Homo sapiens) (P04150 whole entry, looked up): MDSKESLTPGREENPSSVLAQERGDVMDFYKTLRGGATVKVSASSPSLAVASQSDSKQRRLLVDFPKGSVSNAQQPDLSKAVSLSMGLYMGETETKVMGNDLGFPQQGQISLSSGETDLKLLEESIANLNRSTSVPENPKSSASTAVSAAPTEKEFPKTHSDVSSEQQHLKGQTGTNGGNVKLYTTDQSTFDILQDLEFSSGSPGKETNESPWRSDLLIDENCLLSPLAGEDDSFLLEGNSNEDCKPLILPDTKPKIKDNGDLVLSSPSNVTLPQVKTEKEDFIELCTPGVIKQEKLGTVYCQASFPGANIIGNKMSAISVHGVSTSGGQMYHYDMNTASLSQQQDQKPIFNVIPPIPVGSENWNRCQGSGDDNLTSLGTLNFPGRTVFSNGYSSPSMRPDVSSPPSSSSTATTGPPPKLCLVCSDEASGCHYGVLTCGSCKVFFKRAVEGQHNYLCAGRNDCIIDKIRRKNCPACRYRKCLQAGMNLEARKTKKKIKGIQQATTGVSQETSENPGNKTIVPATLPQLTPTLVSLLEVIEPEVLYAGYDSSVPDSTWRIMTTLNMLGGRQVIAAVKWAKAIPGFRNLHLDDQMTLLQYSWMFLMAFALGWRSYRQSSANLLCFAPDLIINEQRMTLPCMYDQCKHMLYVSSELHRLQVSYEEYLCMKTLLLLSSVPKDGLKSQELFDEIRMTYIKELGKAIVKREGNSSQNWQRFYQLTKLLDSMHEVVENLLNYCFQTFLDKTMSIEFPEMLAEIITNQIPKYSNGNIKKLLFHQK

Turning to `c1cc(OCC2CO2)ccc1Cc1ccc(OCC2CO2)cc1` (stereo not given), the Potency in assay [1] was 54.7 µM (active). The Potency entry in assay [2], in [3] and in assay [14] was “inactive” each time. Also, the compound was called inactive in [4], in assay [5], in assay [6], in assay [7], in assay [8] and in assay [9]. The outcome in [10], in assay [11], in assay [12] and in [13] was inactive.
As for `CCOC(=O)C(C)OC(=O)c1cc(Oc2ccc(C(F)(F)F)cc2Cl)ccc1[N+](=O)[O-]` (stereo not given), the Potency result in [15], in [1], in [2], in assay [14] and in assay [17] was “inactive” throughout. For the same compound, the Potency in assay [16] is 21.6 µM (active) and 61.1 µM (active). The outcome in [4], in assay [5], in [6], in assay [7], in [8] and in assay [9] was inactive. Also, the result in [10], in assay [11], in [12] and in [13] was inactive.
For `CC(C)(c1cc(Cl)c(O)c(Cl)c1)c1cc(Cl)c(O)c(Cl)c1`, the Potency in [1] was 61.1 µM (active); in assay [16] it was 2.43 µM (active) and 2.73 µM (active); in assay [17], 12.3 µM (active) and 6.92 µM (active). The Potency result in assay [2], in [3] and in assay [14] was “inactive” each time. The outcome in assay [18], in [5], in assay [6], in assay [7], in [8] and in assay [9] was inactive. Also, the result in assay [19], in assay [10], in assay [11], in [12] and in assay [13] was inactive.
For `C=C(C)[C@H]1Cc2c(ccc3c2O[C@@H]2COc4cc(OC)c(OC)cc4[C@@H]2C3=O)O1`, the Potency in assay [2] was 139 nM (active) and 486 nM (active); in assay [3], 11.9 µM (active) and 31 µM (active) and 12.2 µM (active); in [16], 15 µM (active) and 31 µM (active) and 4.86 µM (active). For the same compound, the call in [18], in assay [5], in assay [6], in [7], in assay [8] and in assay [9] was inactive. Besides, the result in assay [19], in assay [10], in assay [11], in assay [12] and in assay [13] was inactive. Also, the Potency entry in assay [14] was “inactive”.
With `O=C(O)CC[N+](=O)[O-]`, the Potency result in assay [1], in [2], in assay [3], in [16], in [14] and in assay [17] was “inactive” in each case. Also, the compound was called inactive in assay [18], in assay [4], in [5], in assay [6], in assay [7] and in assay [8]. Further, the call in [9], in [19], in assay [10], in assay [11], in assay [12] and in assay [13] was inactive.
In the case of `COc1ccc(C(CN(C)C)C2(O)CCCCC2)cc1` (stereo not given), the Potency entry in assay [1], in assay [2], in assay [3] and in assay [16] was “inactive” each time. In addition, the call in assay [18], in assay [5], in [6], in assay [7], in assay [8] and in assay [9] was inactive. For the same compound, the outcome in [10], in assay [11] and in [13] was inactive.
`CNC(=O)Oc1cccc2c1OC(C)(C)O2`: the Potency entry in assay [1], in assay [2], in assay [3], in assay [16] and in assay [14] was “inactive” throughout. Besides, the result in assay [18], in assay [4], in [5], in assay [6], in assay [7] and in assay [8] was inactive. Besides, the compound was called inactive in [9], in assay [19], in assay [10], in assay [11], in assay [12] and in [13].
On to `CC(C)(C)c1ccccc1O`, for which the Potency result in [15], in assay [1], in assay [2], in [14] and in [17] was “inactive” throughout. Besides, the compound was called inactive in [4], in [5], in assay [6], in assay [7], in assay [8] and in assay [9]. Further, the call in assay [10], in [11], in [12] and in assay [13] was inactive.
